# Key:
# Settings in all cases: concentration: 1 μM, replicates: in singlicate; n = 1
# MEK5 = test system: T1, MEK5
# T1 construct: gene MAP2K5
# MEK6 = test system: T2, MEK6
# T2 construct: gene MAP2K6
# MELK = test system: MELK
# MERTK = test system: MERTK
# MET = test system: MET
# MINK = test system: T3, MINK
# T3 construct: gene MINK1
# MKK7 = test system: MKK7
# MKNK1 = test system: MKNK1
# MKNK2 = test system: MKNK2
# MLCK = test system: T4, MLCK
# T4 construct: gene MYLK3
# 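Also: KINOMEscan kinase panel screen.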
SMILES,%Inh (MEK5),%Inh (MEK6),%Inh (MELK),%Inh (MERTK),%Inh (MET),%Inh (MINK),%Inh (MKK7),%Inh (MKNK1),%Inh (MKNK2),%Inh (MLCK)
COc1cccc(-c2ccc3c(NC(=O)C4CC4)n[nH]c3n2)c1 [SB-710903],61%,0%,0%,38%,28%,76%,0%,32%,21%,47%
O=C(Nc1cccc(-c2nn3ccccc3c2-c2ccnc(Nc3cccc(F)c3)n2)c1)c1c(F)ccc(F)c1Cl [GSK357952],88%,0%,0%,51%,0%,0%,0%,0%,29%,0%
O=C(Nc1cccc(Oc2ccc3nc(NC(=O)C4CC4)cn3n2)c1)c1ccccc1C(F)(F)F,99.8%,14%,15%,26%,7%,2%,0%,0%,0%,0%
COc1cc(Nc2nccc(-c3c(-c4cccc(NC(=O)c5c(F)cccc5F)c4)nn4ncccc34)n2)cc(OC)c1OC [GSK327238],99.9%,51%,31%,90.2%,79%,44%,0%,5%,5%,47%
O=C(Nc1n[nH]c2cc(-c3ccoc3)ccc12)C1CC1 [SB-738481],45%,0%,0%,0%,0%,44%,0%,0%,15%,34%
Cl.NC(=O)c1cccc(Nc2nccc(Nc3ccc(Oc4c(Cl)cccc4Cl)c(Cl)c3)n2)c1 [GW659009],97.5%,0%,0%,0%,0%,90.2%,17%,0%,1%,0%
COc1cc(Nc2ncc3c(C)nc(-c4cc5ccccc5[nH]4)n3n2)cc(OC)c1OC [GW869516],78%,0%,49%,56%,0%,1%,0%,0%,0%,36%
CN(C)Cc1ccc(-c2ccc3c(Nc4ccc(Oc5ccccn5)cc4)ccnc3c2)o1 [GW567148],100%,0%,0%,38%,12%,36%,0%,0%,38%,0%
COc1cccc(NC(=O)NC2CCN(c3ccnc(Nc4cc(OC)c(OC)c(OC)c4)n3)C2)c1 (stereo not shown) [GSK1379763],99.9%,0%,0%,15%,0%,0%,0%,36%,65%,0%
Cc1ccc(S(=O)(=O)Nc2ccc(Nc3nccc(Nc4cccc5[nH]ncc45)n3)cc2)cc1 [GSK581271],69%,0%,0%,9%,0%,0%,0%,0%,1%,0%
COCCOCCOc1cc2ncc3c4ccc(C#N)cc4[nH]c3c2cc1OC,100%,0%,54%,0%,10%,90.9%,0%,95.4%,99.7%,95.8%
Oc1cc(Nc2ccnc3cc(I)ccc23)ccc1F [GW552771],96.5%,0%,0%,34%,0%,55%,0%,0%,14%,0%
c1ccc(-c2cnc3nccnn23)cc1 [AH20685],0%,0%,0%,0%,0%,0%,0%,2%,11%,9%
Cn1cc(-c2ccc3c(c2)CCN3C(=O)Cc2cccc(Cl)c2)c2c(N)ncnc21 [GSK2606590],99.8%,0%,0%,79%,45%,0%,28%,21%,23%,6%
Cc1ccc(C)c(NC(=O)NC2CCN(c3ccnc(Nc4ccc(F)cc4)n3)C2)c1 (stereo not shown) [GSK1379720],50%,0%,0%,21%,0%,0%,0%,0%,0%,22%
O=C(Nc1cccc(-c2nn3ncccc3c2-c2ccnc(Nc3ccccc3)n2)c1)c1c(F)cccc1F [GSK198271],99.9%,59%,0%,79%,43%,23%,27%,11%,7%,8%

# — PMC5540273 (PLoS ONE, 2017)
